Experiment [1] concerns the target Luciferin 4-monooxygenase (Photinus pyralis) (UniProt P08659). The experiment can be described thus: Biochemical firefly luciferase enzyme assay for NPC (AID 624030). Further: nearly all actives have a fitted effect of over 70% in size. In short, it runs like this: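 Direct inhibition of firefly luciferase enzyme (10 nM final, 50 mM Tris Acetate) assessed by luminescence within 5 minutes. Percent activity scaled between DMSO and PTC124 positive control, with concentration-effect curves classified by fit quality and response.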

The nature of experiment [2]: qHTS Assay for Identifying Gametocytocidal Compounds (AID 743244).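 On max response: on the % scale 0 is the no-effect control and ±100 the full control effect; actives lower the fluorescent signal which means gametocytes are killed.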 Particulars: P. falciparum 3D7 stage III-V gametocytes, alamarBlue, 72 h; max response: stronger effect = lower value. The essentials:
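P. falciparum 3D7 stage III–V gametocytes (20,000 cells/well) were exposed to compounds for 72 h at 37 °C, 5% CO2. AlamarBlue was then added for 24 h; decreased resorufin fluorescence (Ex 525/Em 598 nm) indicated loss of viability.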

Experiment [3] in a line: P-glycoprotein substrates identified in KB-8-5-11 adenocarcinoma cell line, qHTS therapeutic library screen (AID 1346987). Further: nearly all actives have a fitted effect of over 65% in size. In short, it runs like this: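 In this qHTS, P-gp-rich KB-8-5-11 cells received library compounds across a concentration range. Viability was quantified by luminescence after 72 h at 37 degree C.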
For orientation: qHTS replaces the single test concentration by a dilution series.

The subject of the next experiment is KB-3-1. Nature of the experiment: Cytotoxic Profiling of Annotated Libraries Using Quantitative High-Throughput Screening (AID 1296008). Further: nearly all actives have a fitted effect of over 60% in size. On max response: on the % scale 0 is the no-effect control and ±100 the full control effect. Particulars: Five cell lines viability, CellTiter-Glo ATP luminescence, 48-72 h; max response: stronger effect = lower value. In short, it runs like this:
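Cytotoxicity was measured as CellTiter-Glo ATP luminescence, read after 10 min at room temperature. Compound treatment of the cells lasted 48 or 72 hr at 37 degrees Celsius in a qHTS format.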
For orientation: ATP-based viability assays read luminescence as a measure of living cells.

Another experiment concerns astro. Nature of the experiment: Drug repurposing screens with cells derived from glioblastoma tumor samples (AID 1345199). Further: nearly all actives have a fitted effect of over 40% in size. Particulars: viability, ATP luminescence, 48 h; series mostly up to 45.9 µM. The essentials:
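Primary testing used CD133+ neurospheres from four GBM patients, seven concentrations, 48 h exposure and ATP-based viability; confirmation added three slower-growing patient lines.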

Experiment [4] deals with ATP-dependent 6-phosphofructokinase (Trypanosoma brucei brucei) (UniProt O15648). Nature of the experiment: qHTS Assay to Find Inhibitors of T. brucei phosphofructokinase: hit validation (AID 492961). The essentials:
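Measures ADP output of PFK (1.25 nM) at 0.1 mM ATP, 0.5 mM F6P, pH 8.0 TEA buffer with 5 mM MgCl2. No-enzyme wells define full inhibition; uninhibited enzyme wells define zero.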

The target in experiment [5] is Ubiquitin carboxyl-terminal hydrolase 1 (Homo sapiens) (UniProt O94782). Nature of the experiment: Inhibitors of USP1/UAF1: Pilot qHTS (AID 504865). Further: nearly all actives have a fitted effect of over 35% in size. The essentials: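 USP1/UAF1 complex (1nM) preincubated with compound 15 min at room temperature, then Ub-Rho substrate (150nM final) added. Fluorescence read kinetically at 480/540 nm, 6 reads every 60 seconds. Buffer: 50mM HEPES pH 7.8, 0.5mM EDTA, 0.1 mg/ml BSA, 1mM TCEP, 0.01% Tween-20.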

The nature of experiment [6]: S16 Schwann cell viability assay (CellTiter-Glo assay) (AID 624031). Further: nearly all actives have a fitted effect of over 70% in size. The essentials: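 Parental S16 cells, 24 h compound, 37 °C. ATP-luminescence viability; DMSO = 0% activity, empty wells as reference; curves classified by fit quality and efficacy.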
A short description of experiment [7]: S16 Schwann cell PMP22 intronic element firefly luciferase assay (AID 624032). Further: nearly all actives have a fitted effect of over 30% in size. In short, it runs like this:
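Luciferase reporter of PMP22 intronic-element expression in stably transfected S16 rat Schwann cells, read by ONE-Glo luminescence after 24 h compound exposure at 37 C. Activity scaled between DMSO (0%) and positive-control PTC124; concentration-effect curves quality-classified.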

A short description of experiment [8]: S16 Schwann cell PMP22 intronic element beta-lactamase assay (AID 624044; calls by dose curve; further: nearly all actives have a fitted effect of over 15% in size). The essentials: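 Beta-lactamase reporter under a PMP22 intronic regulatory element in stable S16 rat Schwann cells; 24 h compound exposure. 460 nm blue signal normalized between DMSO (0%) and potassium clavulanate, with 535 nm FRET tracking viability; curves classed by r2 and response.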

The nature of experiment [9]: qHTS profiling for inhibitors of Plasmodium falciparum proliferation (AID 504749). Further: nearly all actives have a fitted effect of over 60% in size. Particulars: P. falciparum in erythrocytes, SYBR Green DNA, 72 h. In short, it runs like this:
(§1)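 In a 72 h erythrocytic culture (37 C, humidified, 5% CO2) at 2.5% hematocrit and 0.3% starting parasitemia, compounds were tested; SYBR Green I in detergent lysis buffer stained parasite DNA overnight.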

A further experiment concerns 3D7. Described as above. Particulars: P. falciparum in erythrocytes, SYBR Green DNA, 72 h; series mostly up to 28.7 µM. In short, it runs like this: as §1
The test system of a further experiment is 7G8. The experiment is described as above. Particulars: P. falciparum in erythrocytes, SYBR Green DNA, 72 h; series mostly up to 28.7 µM. The essentials: as §1
In a further experiment the test system is AA1029. The experiment is described as above. Particulars: P. falciparum in erythrocytes, SYBR Green DNA, 72 h; series mostly up to 28.7 µM. In short, it runs like this:
as §1

For a further experiment, the system named is CP211. Described as above. Particulars: P. falciparum in erythrocytes, SYBR Green DNA, 72 h; series mostly up to 28.7 µM. The essentials: as §1
A further experiment deals with CP217. The description is as above. Particulars: P. falciparum in erythrocytes, SYBR Green DNA, 72 h; series mostly up to 28.7 µM. In short, it runs like this:
as §1

For a further experiment, the system named is CP238. The experiment is described as above. Particulars: P. falciparum in erythrocytes, SYBR Green DNA, 72 h; series mostly up to 28.7 µM. In short, it runs like this: as §1
The subject of the next experiment is CP247. The experiment is described as above. Particulars: P. falciparum in erythrocytes, SYBR Green DNA, 72 h; series mostly up to 28.7 µM. In short, it runs like this:
as §1

The subject of another experiment is CP269. The experiment is described as above. Particulars: P. falciparum in erythrocytes, SYBR Green DNA, 72 h; series mostly up to 28.7 µM. The essentials: as §1
A further experiment concerns CP286. The description is as above. Particulars: P. falciparum in erythrocytes, SYBR Green DNA, 72 h; series mostly up to 28.7 µM. In short, it runs like this: as §1
Another experiment concerns DFO2036. Described as above. Particulars: P. falciparum in erythrocytes, SYBR Green DNA, 72 h; series mostly up to 28.7 µM. The essentials: as §1
The test system of another experiment is DIV14. Described as above. Particulars: P. falciparum in erythrocytes, SYBR Green DNA, 72 h; series mostly up to 28.7 µM. In short, it runs like this:
as §1

For another experiment, the system named is DIV17. Described as above. Particulars: P. falciparum in erythrocytes, SYBR Green DNA, 72 h; series mostly up to 28.7 µM. In short, it runs like this:
as §1

A further experiment deals with Dd2. Described as above. Particulars: P. falciparum in erythrocytes, SYBR Green DNA, 72 h; series mostly up to 28.7 µM. In short, it runs like this: as §1
Another experiment has as its system ECU. The experiment is described as above. Particulars: P. falciparum in erythrocytes, SYBR Green DNA, 72 h; series mostly up to 28.7 µM. In short, it runs like this: as §1
For the next experiment, the system named is FAB9. Described as above. Particulars: P. falciparum in erythrocytes, SYBR Green DNA, 72 h; series mostly up to 28.7 µM. The essentials: as §1
In the next experiment the test system is GB4. The description is as above. Particulars: P. falciparum in erythrocytes, SYBR Green DNA, 72 h; series mostly up to 28.7 µM. In short, it runs like this:
as §1

A further experiment concerns HB3. The description is as above. Particulars: P. falciparum in erythrocytes, SYBR Green DNA, 72 h; series mostly up to 28.7 µM. The essentials: as §1
For the next experiment, the system named is ICS. Described as above. Particulars: P. falciparum in erythrocytes, SYBR Green DNA, 72 h; series mostly up to 28.7 µM. In short, it runs like this: as §1
A further experiment has as its system N140. The experiment is described as above. Particulars: P. falciparum in erythrocytes, SYBR Green DNA, 72 h; series mostly up to 28.7 µM. The essentials:
as §1

A further experiment deals with P93_24. Described as above. Particulars: P. falciparum in erythrocytes, SYBR Green DNA, 72 h; series mostly up to 28.7 µM. The essentials:
as §1

In the next experiment the test system is PAD. Described as above. Particulars: P. falciparum in erythrocytes, SYBR Green DNA, 72 h; series mostly up to 28.7 µM. The essentials:
as §1

For the next experiment, the system named is TAB109. The experiment is described as above. Particulars: P. falciparum in erythrocytes, SYBR Green DNA, 72 h; series mostly up to 28.7 µM. In short, it runs like this:
as §1

For the next experiment, the system named is TAB165. The experiment is described as above. Particulars: P. falciparum in erythrocytes, SYBR Green DNA, 72 h; series mostly up to 28.7 µM. The essentials:
as §1

The test system of the next experiment is W2. Described as above. Particulars: P. falciparum in erythrocytes, SYBR Green DNA, 72 h; series mostly up to 28.7 µM. The essentials: as §1

Structures are written as SMILES. Several values for one entry are separate records, joined by “and”; a condition that tells them apart may be missing. Identical values can stand only once. Records with an inconclusive call do not appear. Unmarked numbers belong to inactive results. Activity calls are given as the source filed them. Unless noted, the call rests on the fitted dose curve; in most records, active means well fitted curve in the direction sought with a large enough effect; inconclusive means small, poorly fitted or top-dose-only effect, or another doubt; inactive means no such curve, though single readings can be large; an effect the other way counts as inactive or inconclusive.
Potency means the concentration at half of the fitted maximal effect.

Chain of Luciferin 4-monooxygenase (Photinus pyralis) (P08659 whole entry, looked up): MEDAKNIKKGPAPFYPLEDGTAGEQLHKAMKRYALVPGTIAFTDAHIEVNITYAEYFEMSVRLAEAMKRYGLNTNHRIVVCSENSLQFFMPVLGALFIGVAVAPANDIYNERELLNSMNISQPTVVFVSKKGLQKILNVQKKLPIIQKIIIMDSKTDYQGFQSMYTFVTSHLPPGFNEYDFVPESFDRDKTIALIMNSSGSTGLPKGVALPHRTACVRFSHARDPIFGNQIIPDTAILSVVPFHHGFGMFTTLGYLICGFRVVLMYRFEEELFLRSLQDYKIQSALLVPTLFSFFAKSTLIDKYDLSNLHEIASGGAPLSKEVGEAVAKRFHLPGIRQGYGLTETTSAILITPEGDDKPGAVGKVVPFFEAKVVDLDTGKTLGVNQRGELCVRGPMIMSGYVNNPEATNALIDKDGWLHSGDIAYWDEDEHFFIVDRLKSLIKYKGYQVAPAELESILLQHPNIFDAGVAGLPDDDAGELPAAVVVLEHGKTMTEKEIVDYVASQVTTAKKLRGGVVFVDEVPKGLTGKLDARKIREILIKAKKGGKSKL
Chain of ATP-dependent 6-phosphofructokinase (Trypanosoma brucei brucei) (O15648 whole entry, looked up): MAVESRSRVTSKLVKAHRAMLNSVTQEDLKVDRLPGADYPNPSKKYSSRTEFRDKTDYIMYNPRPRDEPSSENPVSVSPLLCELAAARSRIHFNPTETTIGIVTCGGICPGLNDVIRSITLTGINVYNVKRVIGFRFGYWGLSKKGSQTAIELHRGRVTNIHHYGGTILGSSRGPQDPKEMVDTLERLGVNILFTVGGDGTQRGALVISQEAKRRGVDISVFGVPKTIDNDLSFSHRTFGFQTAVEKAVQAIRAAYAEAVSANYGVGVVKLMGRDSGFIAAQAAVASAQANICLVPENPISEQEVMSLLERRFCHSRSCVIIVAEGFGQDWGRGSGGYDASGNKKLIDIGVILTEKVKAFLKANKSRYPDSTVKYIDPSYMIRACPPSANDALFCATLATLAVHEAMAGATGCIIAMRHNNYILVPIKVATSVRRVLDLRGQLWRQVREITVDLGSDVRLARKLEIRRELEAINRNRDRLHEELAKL
Chain of Ubiquitin carboxyl-terminal hydrolase 1 (Homo sapiens) (O94782 whole entry, looked up): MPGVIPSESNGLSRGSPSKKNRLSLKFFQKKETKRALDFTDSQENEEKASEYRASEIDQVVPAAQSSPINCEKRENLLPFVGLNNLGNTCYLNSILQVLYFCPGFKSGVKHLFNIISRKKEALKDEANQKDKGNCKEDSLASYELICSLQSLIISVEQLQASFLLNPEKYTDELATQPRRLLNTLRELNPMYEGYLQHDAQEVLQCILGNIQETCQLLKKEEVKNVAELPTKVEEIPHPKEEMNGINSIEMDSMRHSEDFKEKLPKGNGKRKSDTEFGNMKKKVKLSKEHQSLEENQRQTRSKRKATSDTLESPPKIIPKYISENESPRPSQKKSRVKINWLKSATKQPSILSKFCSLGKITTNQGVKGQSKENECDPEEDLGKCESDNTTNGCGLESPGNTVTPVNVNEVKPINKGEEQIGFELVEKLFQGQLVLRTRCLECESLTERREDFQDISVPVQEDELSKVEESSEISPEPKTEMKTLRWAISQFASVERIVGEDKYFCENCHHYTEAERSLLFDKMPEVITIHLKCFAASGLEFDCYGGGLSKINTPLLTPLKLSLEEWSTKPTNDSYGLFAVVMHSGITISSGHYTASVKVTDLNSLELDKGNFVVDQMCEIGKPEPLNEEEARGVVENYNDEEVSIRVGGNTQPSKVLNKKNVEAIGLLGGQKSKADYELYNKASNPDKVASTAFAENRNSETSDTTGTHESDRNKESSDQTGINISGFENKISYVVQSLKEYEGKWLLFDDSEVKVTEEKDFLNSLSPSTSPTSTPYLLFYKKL

With `C1CN(P2(N3CC3)=NP(N3CC3)(N3CC3)=NP(N3CC3)(N3CC3)=N2)CCO1` (centres undefined), the Potency result (in experiment [1]; in experiment [3]; in the experiment with astro) was “inactive” throughout. Further, the values for the max response (in [2]; with KB-3-1) were -9.28% and 42.2%, respectively.
On to `Oc1ccc2c3c1O[C@H]1[C@@H](O)C=C[C@H]4[C@H](C2)NCC[C@@]341`, for which the max response in [2] was 8.16%; in the experiment with KB-3-1 it was -12.5%. The Potency entry (in experiment [3]; in the experiment with astro) was “inactive” each time.
Turning to `COc1cc(C[C@H](C)N)c(OC)cc1C`, the max response in experiment [2] was -10.7%; in the experiment on KB-3-1 it was -5.3%. Moreover, the Potency result (in [3]; in the experiment on astro) was “inactive” each time.
In the case of `Oc1cc[c]([Hg][Cl])cc1`, the Potency in experiment [4] was 2.82 µM (active); in experiment [5] it was 50.1 µM (active); in experiment [1], 8.09 µM (active) and 9.07 µM (active); in [6] it was 1.14 µM (active); in experiment [7] it was 0.907 µM (active); in experiment [8] it was 2.24 µM (active). In addition, the Potency in experiment [2] was 3.55 µM (active) and 2.82 µM (active); in [3], 5.8 µM (active) and 6.51 µM (active); in [9] (parasite line A), 7.94 µM (active); in experiment [9] (parasite line B) it was 10 µM (active); in the experiment on 3D7, 8.91 µM (active); with 7G8, 3.16 µM (active). In addition, the Potency is 11.2 µM (active) with AA1029; 10.7 µM (active) in the experiment with CP211; 8.91 µM (active) with CP217; 10 µM (active) in the experiment on CP238; 5.01 µM (active) in the experiment with CP247; 8.49 µM (active) in the experiment on CP269. Also, the Potency is 10 µM (active) with CP286; 8.91 µM (active) in the experiment with DFO2036; 7.57 µM (active) with DIV14; 6.75 µM (active) in the experiment with DIV17; 11.2 µM (active) in the experiment on Dd2; 10 µM (active) in the experiment with ECU. In addition, the Potency in the experiment with FAB9 was 10 µM (active); in the experiment with GB4, 6.75 µM (active); in the experiment with HB3 it was 11.2 µM (active); in the experiment on ICS, 7.94 µM (active); in the experiment on N140, 6.31 µM (active); with P93_24, 11.2 µM (active). Moreover, the Potency is 11.2 µM (active) in the experiment with PAD; 7.08 µM (active) in the experiment with TAB109; 10 µM (active) in the experiment on TAB165; 5.36 µM (active) in the experiment with W2; 6.51 µM (active) in the experiment with KB-3-1; 3.16 µM (active) and 5.62 µM (active) with astro.

For the origin of these results see PubChem BioAssay (NCATS).
